Results on 93 compounds are retold here after PubChem BioAssay AID492956 (The Scripps Research Institute Molecular Screening Center, 2010).

The whole screen tested about 340,000 compounds, of which about 3,300 (0.97%) were called active. The entries come from a sample that favours actives as a whole. Values without a mark were called inactive.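 The calls were made as follows: active = inhibition above the mean over all tested compounds plus 3 SD (cut at about 30% in these data); inactive = the rest.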

The target in the assay is Platelet-activating factor acetylhydrolase 2, cytoplasmic (Homo sapiens) (UniProt Q99487). Kind of assay: inhibition of cytoplasmic PAF acetylhydrolase 2 – biochemical, fluorescence polarization, human, primary screen (AID 492956).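 Also: inhibitors block probe labeling of enzyme so polarization drops; 0% = enzyme with DMSO and 100% = wells lacking PAFAH2 protein.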 Particulars: recombinant PAFAH2, FP-rhodamine activity probe, at 3.39 µM, hits give high values.
In the case of `CCCCNC(=O)OC(C)CNC(=O)OC` (stereo not drawn), the inhibition was -6.1%. For `COc1cc2c(cc1NC(=O)COC(=O)/C=C/c1ccccc1)oc1ccccc12` the value was 1.23%.

As for `COc1ccc(Cc2n[nH]c(=S)n2NC(=O)Nc2ccc(C)cc2)cc1`, the inhibition is -2.45%. For `O=C(c1ccc(=O)[nH]c1)N(Cc1ccco1)C1(C(=O)NC2CCCCC2)CCCCC1` the value was -0.52%; for `O=C(COC(=O)CCOc1ccccc1)Nc1cc(S(=O)(=O)N2CCCCC2)ccc1Cl`, -0.76%. For `Cc1ccccc1Nc1nc(N)nc(CSc2ccccc2)n1` the value was 3.88%; for `CN(C)[C@@H]1C(=O)C(C(N)=O)=C(O)[C@@]2(O)C(=O)C3=C(O)c4c(O)ccc(Cl)c4[C@@H](O)[C@H]3C[C@@H]12`, 1.11%; for `Cc1cnc(C)c(N2CCN(C(=O)C3CCC(=O)N(CCc4cccc(F)c4)C3)CC2)n1` (stereo not drawn), 6.98%. For `COc1ccc(S(=O)(=O)N2CCOCC2)cc1NC(=O)CC1CC2CCC1C2` (stereo not drawn) the value was 70.4% (active); for `Cn1cccc1C(=O)OCC(=O)c1ccc(Br)s1`, 40.2% (active); for `CCN(C(=O)COC(=O)c1sccc1C)c1c(N)n(Cc2ccccc2)c(=O)[nH]c1=O`, -2.58%.

As for `Cc1cc(C(=O)N2CCN(c3ccccn3)CC2)c(C)o1`, the inhibition is -1.14%. For `COc1ccc(S(=O)(=O)N2CCOCC2)cc1NC(=O)CSc1nnc(NC2CC2)s1` the value was 3.17%. Regarding `C/C(=N/Nc1nc(-c2ccccc2)c(CC(=O)O)s1)c1ccccc1`, the inhibition is 0.51%. In the case of `CCC(C)c1ccc(NC(=S)N2CCCC2)cc1` (stereo not drawn) it was -2.78%. In the case of `C=CCOc1ccc(/C=C/C(=O)OCC(=O)NC(C)c2ccc(F)cc2)cc1` (stereo not drawn) it was 33.1% (active); in that of `O=C(Nc1nnc(SCc2ccccc2Cl)s1)c1cccc([N+](=O)[O-])c1`, 32.2% (active). For `O=C(COC(=O)c1cccs1)NCc1cccs1`, the inhibition is 44.2% (active). As for `O=S(=O)(NC1CC1)c1ccc(Cl)cc1`, the inhibition was 6.44%. In the case of `O=C(OCC(=O)N1CCCCC1)c1ccc(OC(F)(F)F)cc1` it was 5.16%; in that of `NC(=O)COC(=O)c1cc(S(=O)(=O)N2CCN(c3ccccc3)CC2)ccc1Cl`, 5.41%; in that of `CCCCNC(=O)N(O)C1N(/N=C/c2ccccc2O)C(=S)SC1(C)C` (stereo not drawn), 12%. Take `CCOC(=O)C1CCCN(C(=O)c2ccc(C)c(S(=O)(=O)N3CCCCC3)c2)C1` (stereo not drawn): the inhibition is 3.86%. For `COc1ccc(C(=O)C2CCCN(C(=O)c3cnsn3)C2)c(C)c1` (stereo not drawn) the value was -5.08%; for `Cc1ccc2oc(=O)ccc2c1`, 1.28%; for `O=C1C(=O)N(CCCO)C(c2ccccc2)/C1=C(\O)c1ccc(Br)cc1` (stereo not drawn), 2.68%. In the case of `COc1ccc(NC(=O)c2cccc(Cl)c2)c[n+]1[O-]` it was -0.76%.

In the case of `Cn1c(=O)c(C(=O)Nc2ncccn2)c(O)c2ccccc21`, the inhibition is -2.23%. In the case of `COc1ccc(S(=O)(=O)NCC(=O)NCc2cc(=O)n(C)c(=O)n2C)cc1F` it was -4.5%.

Turning to `COc1ccc(OC)c(/C=C/C(=O)OCC(=O)Nc2ccc3c(c2)OCCO3)c1`, the inhibition is 43.7% (active). Take `CCOC(=O)c1c(-c2ccccc2)oc2cc(Br)c(O)c(C=O)c12`: the inhibition is 6.96%. For `CCN(CC)c1ccc(C(=O)OCC(=O)c2ccco2)cc1` the value was 35.1% (active); for `O=C(COC(=O)c1ccccc1Cl)NC1CCCCCCC1`, 68.9% (active); for `O=C(c1c(F)cccc1F)N1CCN(c2ncc(Br)cn2)CC1`, 9.7%.

Regarding `O=C(COC(=O)c1n[nH]c2ccccc12)Nc1ccccc1Br`, the inhibition is 47.3% (active). As for `COc1ccc(NC(=O)COC(=O)c2n[nH]c3ccccc23)c(OC)c1`, the inhibition was 7.22%. In the case of `C=CCN1C2CCCC1CC(NC(=S)Nc1cccc(OC)c1)C2` (stereo not drawn) it was 1.32%; in that of `COc1ccc([N+](=O)[O-])cc1NC(=O)COC(=O)/C=C/c1ccco1`, 14.1%; in that of `Cc1c(CN2CCC(CO)(CCOc3ccccc3)CC2)[nH]c2ccc(Cl)cc12`, -1.75%. `O=c1oc(/C=C/c2ccccc2)nc2ccccc12`: the inhibition is 76.7% (active).

For the compound `Cc1ccc(/C=N/NC(=O)Cn2ccc(C(F)(F)F)n2)o1`, the inhibition is -1.08%. For `O=C(CSc1ccccc1)Nc1cccc(S(=O)(=O)N2CCOCC2)c1` the value was -0.86%; for `CCc1cc(CNC(=O)CC2C(=O)NCCN2Cc2ccccc2C(F)(F)F)on1` (stereo not drawn), -1.63%. For `CC(NC(=O)COC(=O)c1ccc(Cl)cc1O)c1ccc(F)cc1` (stereo not drawn) the value was 11%; for `Cc1ccc2c(c1)C1CN(C)CCC1N2S(=O)(=O)c1cccc(F)c1` (stereo not drawn), 4.06%.

In the case of `O=S(=O)(c1ccc(NC(=S)NN=C(C2CC2)C2CC2)cc1)N1CCOCC1`, the inhibition is 8.93%. For `Cc1cc(C)cc(C(=O)OCC(=O)NCCNC(=O)COC(=O)c2cc(C)cc(C)c2)c1` the value was 3.14%. Take `Cc1cn(C2CC(O)C(CO)O2)c(=O)n(CCCc2ccccc2)c1=O` (stereo not drawn): the inhibition was -0.23%. As for `COc1ccc(Cc2nc3ccc(C(=O)N4CCC(N(C)C)C4)cc3o2)cc1` (stereo not drawn), the inhibition is 1.02%.

Consider `COCC1CCN(C(=O)c2ccc3oc(Cc4ccccc4)nc3c2)C1` (stereo not drawn), for which the inhibition is 58.9% (active). `Cc1ccn2c(=O)nc(SCC(=O)NCc3ccc(F)cc3)nc2c1`: the inhibition was 10.6%. For the compound `CC(=O)Oc1ccc2c(=O)oc(-c3ccc([N+](=O)[O-])cc3)nc2c1`, the inhibition was 29.4%. In the case of `O=C(O)c1ccccc1N=N/C(=N/Nc1cc(S(=O)(=O)O)ccc1O)c1ccccc1` it was 50.6% (active); in that of `Cc1ccc(OCC(=O)N2CCN(S(=O)(=O)c3ccc(Cl)s3)CC2)cc1C`, 6.03%. For `O=CN1CCN(C(=O)c2ccc(Br)o2)CC1` the value was 0.55%; for `CN=C(Nc1cccc(S(=O)(=O)N2CCOCC2)c1)c1ccccc1`, 0.65%. In the case of `Cc1noc(C)c1C(=O)NC(C)c1ccc2c(c1)OCO2` (stereo not drawn) it was -1.75%; in that of `CC(OC(=O)c1ccc(S(=O)(=O)N2CCOCC2)cc1)c1ccccc1` (stereo not drawn), 2.29%. On to `COc1ccccc1N1CC(C(=O)Nc2ccc(S(=O)(=O)N3CCOCC3)cc2)CC1=O` (stereo not drawn), for which the inhibition was 2.45%.

`CCn1c(SCC(=O)N/N=C/c2ccncc2)nc2ccccc21`: the inhibition was 14.4%.

For `CCOC(=O)C1=C(c2ccccc2)O/C(=C(/C(=O)OC)C(F)(F)F)S1`, the inhibition was 1.19%. In the case of `COc1ccc(C2(CNC(=O)Cc3ccc(OC)c(OC)c3)CCCC2)cc1` it was 0.3%; in that of `CCOc1ccc(/C=N/OCC(=O)NCc2cccs2)cc1`, 4.81%; in that of `Cc1cc(C)nc(NC(=O)c2cccc([N+](=O)[O-])c2)c1`, -7.58%. For `O=C(CSc1nnc(COc2ccc(Cl)cc2)n1Cc1ccco1)N1CCNC1=O` the value was 6.03%; for `CCCCCC(=O)N1CCN(S(=O)(=O)c2ccc3c(c2)OCCCO3)CC1`, 6.58%.

Consider `COc1cccc(/C=N/Nc2ccc(S(=O)(=O)Nc3ccccc3C(=O)O)cc2[N+](=O)[O-])c1O`, for which the inhibition is 27.3%. For `O=C(CSC1=Nc2ccccc2C2=NC(c3ccccc3)C(=O)N12)NCC1CCCO1` (stereo not drawn) the value was 7.84%.

As for `CC(=O)Nc1ccc(Nc2c([N+](=O)[O-])cc(S(C)(=O)=O)cc2[N+](=O)[O-])cc1`, the inhibition is 3.4%.

With `Cc1ccc2c(=O)oc(N(C)C)nc2c1`, the inhibition was 33% (active). `CC(=O)Nc1ccc(S(=O)(=O)NCC2CCC(C(=O)NCCc3ccccc3)CC2)cc1` (stereo not drawn): the inhibition is 6.72%.

As to `CC1=NN(c2ccc(Cl)c(C(=O)O)c2)C(=O)/C1=C/c1ccc(-c2ccccc2[N+](=O)[O-])o1`, the inhibition was 36.5% (active).

As to `CCOC(=O)NC(=O)/C(C#N)=C\c1ccccc1`, the inhibition was -7.65%. As for `CCCCCN1CC(O)=C(c2ccccc2)C1=N`, the inhibition is -3.01%. In the case of `NC(=O)C1CCN(C(=O)c2ccc3c(=O)n(Cc4cccc(Br)c4)c(=S)[nH]c3c2)CC1` it was 1.48%; in that of `CCc1ccccc1NC(=O)c1ccc2c(c1)CCN2S(C)(=O)=O`, 2.6%. With `CCO[C@@H]1OC(C(=O)NCc2nc3ccccc3[nH]2)=C[C@H](C2CCCCC2)[C@H]1CCCO`, the inhibition was -12.7%. Turning to `COc1cccc(NC(=O)COC(=O)c2ccc3ccccc3n2)c1`, the inhibition is -5.69%. For `O=C(COC(=O)c1cccnc1Cl)NC12CC3CC(CC(C3)C1)C2`, the inhibition was 86.5% (active). In the case of `Cc1cc(OCC(=O)NCC(O)c2ccccc2)c2c(C)c(C)c(=O)oc2c1` (stereo not drawn) it was 0.4%; in that of `O=C1/C(=C/c2cccs2)CCC1C1CCCC1` (stereo not drawn), 5.54%. For `O=C(COC(=O)c1cc2c(s1)CCCC2)NCc1ccccc1Cl` the value was 67% (active); for `CC1=NNC(=O)C1Cc1c(Cl)cccc1Cl` (stereo not drawn), 5.21%; for `COc1ccc(NC(=O)CS(=O)(=O)c2ccccc2)cc1`, -6.64%. In the case of `COc1ccc(COC(=O)c2ccc(Cl)c(S(=O)(=O)N3CCOCC3)c2)cc1F` it was 8%. In the case of `Cc1cc(C(=O)COC(=O)C2CC2)c(C)n1-c1ccc(F)cc1`, the inhibition is 44.5% (active). For `Cc1ccc(C(=O)NCC(=O)OCC(=O)NC2CCCCCCC2)cc1` the value was -6.95%; for `C/C(Cn1nnc2ccccc21)=N\OC(=O)c1cc(F)c(F)cc1Cl`, 75.7% (active); for `COc1ccc(C2=NN(c3nc4ccccc4s3)C(=O)C2)cc1`, 48.2% (active).

`CCN1CCN(c2ccc(S(=O)(=O)N3CCCCC3)cc2NC(=O)Cc2c(Cl)cccc2Cl)CC1`: the inhibition is 12.9%.

Take `CCOc1ccccc1NS(=O)(=O)c1cc2c3c(c1)C(C)C(=O)N3CCC2` (stereo not drawn): the inhibition is 6.38%. Regarding `O=C(COC(=O)CC1CC2CCC1C2)NC(=O)NC1CCCC1` (stereo not drawn), the inhibition was 1.25%. For the compound `O=C(c1cccnc1)N(c1cc2sc(=O)oc2c2ccccc12)S(=O)(=O)c1ccccc1`, the inhibition was 36.6% (active).
